Source: PubChem BioAssay
mHTT-CaM PPI inh – mHTT-calmodulin interaction abrogation | P42858 | AlphaScreen His-mHTT/GST-CaM binding, luminescence | inhibition, % at 15 µM | 3.6% of 190,000 active | AID 1671202;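 note: 0% = both proteins with DMSO and 100% = one protein alone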
Pf apPOL block – Pf-apPOL DNA polymerase inhibition; inhibition, % at 10 µM; Recombinant Pf-apPOL, molecular beacon fluorescence, 1.5 h; 0.25% of 210,000 active
* marks the source's active call; other numbers are inactive results; i = inactive; nt = not tested or not shown. This excerpt belongs to a sample that is enriched for hits. Cut-off read from the data, not from the text of the source: active = inhibition above about 50%; inactive = the rest.

SMILES	mHTT-CaM PPI inh	Pf apPOL block
CC1N=C(c2ccccc2)c2ccccc2N(CC(=O)Nc2ccc(N(C)C)cc2)C1=O (centres undefined)	35	-24
Cc1oc2cc(OC(=O)N(C)C)ccc2c(=O)c1-c1ccc(Br)cc1	3	-5
CCC(N)C(=O)c1ccc(Cl)cc1 (centres undefined)	-2	-1
O=c1oc2cc([N+](=O)[O-])c(O)c([N+](=O)[O-])c2s1	68*	-4
C[n+]1noc(NC(=O)C(F)(F)F)c1-c1ccccc1	-6	3
O=C(NCC#CCN1CCc2ccccc2C1)C1CC1	-8	0
Fc1cccc(CN2CCCCC2c2cccnc2)c1 (centres undefined)	-7	-2
Cc1ccc(C=C(C#N)C#N)s1	1	nt
COc1cc2c(cc1OC)C(C(=O)Nc1ccc(F)cc1)C1CCCCN1C2=O (centres undefined)	18	-2
O=c1c2ccccc2nc(/C=C/c2cc(Br)ccc2O)n1-c1ccccc1[N+](=O)[O-]	45	5
O=C1NC(=S)NC(=O)C1=Cc1ccco1	nt	91*
COc1ccc(-n2c(C)nc3cc(C(=O)N4CCC5(CC4)OCCO5)ccc32)cc1	1	-4
Brc1cccc(C2CC(c3cccnc3)Nc3nnnn32)c1 (centres undefined)	-3	9
C1CC(c2nc(C3CC3)n[nH]2)CCN1	4	-1
COc1cc(/C=C(\C)[N+](=O)[O-])cc(Br)c1O	23	-1
C=CS(=O)C1CC2(Cl)C(Cl)=C(Cl)C1(Cl)C2(Cl)Cl (centres undefined)	-14	4
COc1ccc(/C=C/[N+](=O)[O-])cc1	26	4
CCc1cc2c(=O)c(-c3ccc4c(c3)OCCO4)coc2cc1OC(=O)N(C)C	8	-1
COc1cc(/C=C/[N+](=O)[O-])cc(I)c1OCc1ccccc1	4	-4
O=[N+]([O-])c1cc(Cl)ccc1N1CCNCC1	-1	-3
CN1CCc2[nH]c(=S)c(C#N)c(-c3cccs3)c2C1	52*	nt
COC(=O)c1ccc(CCl)s1	100*	nt
COc1ccc(C=C[N+](=O)[O-])cc1	nt	0
O=c1ccsn1-c1cccc(Cl)c1F	nt	93*
COc1ccc(N2CCN(Cc3ccc(Cl)c(Cl)c3)CC2)cc1	65*	-5
SMILES	mHTT-CaM PPI inh	Pf apPOL block
Cc1ccc(NC(=O)CN2C(=O)C(C)N=C(c3ccccc3)c3ccccc32)cc1Cl (centres undefined)	52*	-21
CCCCn1c(=O)c(C(=O)NCCO)c(O)c2ccccc21	24	-1
O=C(O)C1Nc2c(F)cccc2C2C(Cl)C(Sc3ccccc3[N+](=O)[O-])CC12 (centres undefined)	68*	1
CCCCOc1ccc(CN2CC3CC(C2)c2cccc(=O)n2C3)cc1 (centres undefined)	21	-8
CN1CCc2[nH]c(=S)c(C#N)cc2C1	23	nt
Cc1ccccc1-n1c(/C=C2\C(=O)Nc3ccc(Br)cc32)nc2ccccc2c1=O	44	5
CCC(=O)N1N=C2C3CCN(CC3)C2C1c1ccc(Cl)c(Cl)c1 (centres undefined)	-8	-9
CCN(C(=O)CN1C(=O)C(C)N=C(c2ccccc2)c2ccccc21)c1cccc(C)c1 (centres undefined)	26	-1
CCc1ccc(C(=O)CCN(C)C)cc1	2	-2
N#CC(C#N)=Cc1c2ccccc2cc2ccccc12	8	-12
Cc1cc(C)nc(Nc2nc(CC(=O)N3CCN(C4CCCCC4)CC3)cs2)n1	38	-12
S=C(SSC(=S)N1CCCCC1)N1CCCCC1	51*	nt
N#Cc1c(Cl)c(Cl)nc(N2CCCNCC2)c1Cl	100*	-9
O=C1NC(=O)C(=Cc2ccc(Sc3ccc(Cl)cc3)o2)C(=O)N1	6	-16
COc1ccc(Br)cc1CNCCc1c[nH]c2ccccc12	11	-1
Cc1nc(C(=O)Nc2ccc3c(c2)OCO3)c(C)n1C1CCN(C)CC1	71*	-2
COc1cc(CN2CCN(c3cccc(Cl)c3)CC2)cc(I)c1O	58*	-6
Cc1ccccc1-n1c(/C=C2\C(=O)N(C)c3ccccc32)nc2ccccc2c1=O	65*	-1
CC(=O)OCC1=C(C(=O)[O-])N2C(=O)[C@@H](NC(=O)CCC[C@@H](N)C(=O)[O-])[C@H]2SC1.[Zn+2]	nt	15
COc1ccccc1N1CCN(Cc2ccc(O)cc2)CC1	-3	-3
CC1N=C(c2ccccc2)c2ccccc2N(CC(=O)Nc2cccc(Cl)c2)C1=O (centres undefined)	22	-11
COc1ccc(/C=C/[N+](=O)[O-])cc1I	72*	1
O=S(=O)(F)c1ccc(C2=CC(c3ccccc3)n3ncnc3N2)cc1 (centres undefined)	100*	-5
COc1ccc2c(c1)C1(CCN(C(=O)COc3ccccc3)C1)C(=O)N2 (centres undefined)	5	-1
Cc1nc2cc([N+](=O)[O-])ccc2c(=O)n1-c1ccc(Cl)cc1	-3	-6
SMILES	mHTT-CaM PPI inh	Pf apPOL block
Cc1c(C#N)c(N)n(CCCn2ccnc2)c1C	99*	nt
O=[N+]([O-])c1ccc(N2CCCCC2)c2nonc12	nt	-122
CC12CN3CC(C)(CN(C1)C3c1cccs1)C2=O (centres undefined)	-4	-1
Cc1cc(N2CCN(C)CC2)c2[nH]c3ccccc3c2c1	79*	12
C=CCN1C(=O)NC(=O)C(Cc2ccc(OC)cc2)C1=O (centres undefined)	-3	0
Cn1nnc(Nc2nnn(C)n2)n1	-8	2
CN(C)c1ccc(/C=C/[N+](=O)[O-])cc1Br	21	3
Nc1ccc([N+](=O)[O-])c2nonc12	53*	nt
CCCCCC(=O)NC(Oc1ccccc1)C(Cl)(Cl)Cl (centres undefined)	81*	-4
O=c1c2ccccc2nc(-c2ccco2)n1-c1ccc(F)cc1	2	-5
COc1ccc(OC)c(-n2c(O)c(C=C3C=Nc4ccccc43)c(=O)[nH]c2=O)c1	34	-2
COc1ccc(N2CCN(Cc3ccc(F)cc3)CC2)cc1	22	0
O=C(CN1CCN(c2ccc(F)cc2)CC1)Nc1ccc(Cl)cc1C(=O)c1ccccc1	72*	-1
Brc1cccc(CN2CCN(c3ccccc3)CC2)c1	4	-9
COc1ccc(-c2c(C)oc3cc(OC(=O)N(C)C)ccc3c2=O)cc1	-1	-19
Cc1nc2cc(C(=O)N3CCC4(CC3)OCCO4)ccc2n1-c1ccc(Br)cc1	57*	-1
O=C(CN1CCOCC1)Nc1ccc(Br)cc1C(=O)c1ccccc1	3	-4
O=C1NC(=S)NC(=O)C1=Cc1c(Cl)cccc1Cl	nt	32
CNC(=O)Oc1cc([N+](=O)[O-])cc2cccnc12	100*	-9
COc1cc2c(cc1OC)C1c3cc([N+](=O)[O-])ccc3Oc3cc(C#N)c(C#N)cc3N1CC2 (centres undefined)	13	-2
O=[N+]([O-])c1ccc(Cl)c2nonc12	96*	nt
CC12CCCCC1CCC1C2CCC2(C)C1CCC2(C)O (centres undefined)	2	-1
O=S1(=O)CC2SC2C1 (centres undefined)	-3	1
N#CC1=C(N)C(C#N)(C#N)C(c2ccccc2C(F)(F)F)C2CSCC=C12 (centres undefined)	55*	-3
O=C(CCN1CCOCC1)Nc1ccc(Br)cc1C(=O)c1ccccc1	81*	-2
